This is a sample that favours compounds with a hit; in the whole collection about 1.8% have one here.
PI5P4Ka inh: qHTS for Inhibitors of phosphatidylinositol 5-phosphate 4-kinase (PI5P4K) | PI5P4Kalpha enzyme, ADP-Glo luminescence, 60 min; hits give low values | max response, % | actives 1.2% (n = 330,000); active means max response of -50% or lower; inconclusive means between -30% and -50%; inactive means -30% or higher; further: value at the top dose of about 77 µM
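Quantitative HTS of the MLSMR library against PI5P4Kalpha with substrate. ATP added last at 5 microM final; room temperature, 60 minutes. Remaining ATP depleted, ADP converted and read as luminescence.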
CtBP-E1A inh: qHTS Assay for Inhibitors of the CtBP/E1A Interaction; CtBP / adenovirus E1A interaction (AlphaScreen); AlphaScreen GST-E1A/His-CtBP binding, 1536-well; hits give low values; activity change, % (test concentration not listed); actives 0.49% (n = 340,000); AID 651724, 2012
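GST-E1A and His-tagged CtBP (125 nM each as 5X stock) were preincubated with pin-transferred compound for 2 h at 37 °C in the dark, then glutathione donor and nickel acceptor beads were added for 1 h before AlphaScreen reading.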
Six1-Eya2 blk: qHTS Assay for Inhibitors of the Six1/Eya2 Interaction; activity change, % (test concentration not listed); actives 0.56% (n = 360,000); Homeobox protein SIX1 (Homo sapiens) + Protein phosphatase EYA2 (Homo sapiens), …; AlphaScreen GST-Six1/His-Eya2 binding, biochemical; hits give low values
Target sequence (O00167 whole entry, looked up): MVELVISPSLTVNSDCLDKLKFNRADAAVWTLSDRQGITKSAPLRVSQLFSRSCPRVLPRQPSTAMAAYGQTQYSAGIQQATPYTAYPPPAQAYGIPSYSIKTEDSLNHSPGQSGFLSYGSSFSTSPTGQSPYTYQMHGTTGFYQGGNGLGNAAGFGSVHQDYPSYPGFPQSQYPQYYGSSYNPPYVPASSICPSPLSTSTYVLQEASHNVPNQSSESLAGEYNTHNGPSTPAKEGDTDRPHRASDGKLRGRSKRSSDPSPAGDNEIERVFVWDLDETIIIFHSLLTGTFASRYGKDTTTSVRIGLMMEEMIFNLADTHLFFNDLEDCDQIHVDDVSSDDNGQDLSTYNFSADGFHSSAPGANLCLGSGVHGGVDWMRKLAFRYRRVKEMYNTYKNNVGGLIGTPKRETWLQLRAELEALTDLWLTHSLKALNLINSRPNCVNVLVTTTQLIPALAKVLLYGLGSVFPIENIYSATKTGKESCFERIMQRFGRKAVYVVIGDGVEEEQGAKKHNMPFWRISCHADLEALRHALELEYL
Target sequence (Q15475 whole entry, looked up): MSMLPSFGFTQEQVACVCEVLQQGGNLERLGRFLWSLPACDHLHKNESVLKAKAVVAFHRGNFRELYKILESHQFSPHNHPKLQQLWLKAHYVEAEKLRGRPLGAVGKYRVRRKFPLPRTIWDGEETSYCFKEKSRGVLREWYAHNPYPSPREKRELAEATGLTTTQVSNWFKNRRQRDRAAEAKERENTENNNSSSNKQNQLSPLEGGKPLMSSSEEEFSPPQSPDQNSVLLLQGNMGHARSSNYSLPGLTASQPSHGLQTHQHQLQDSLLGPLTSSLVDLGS
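GST-Six1 + His-Eya2 (5X stock: 250/500 nM); Tris pH 8.0, 300 mM NaCl, 0.05% BSA, 0.02% Tween 20; GSH donor/Ni acceptor beads; 1 h 37 °C dark; AlphaScreen readout.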
PI4K2A inh: qHTS for small molecular inhibitors of PI4K2A | activity change, negative = inhibition, % at 76.9 µM | purified PI4K2A, ADP-Glo luminescence, 1 h; hits give low values | Phosphatidylinositol 4-kinase type 2-alpha (Homo sapiens), Q9BTU6 | actives 0.13% (n = 420,000); in the data active means activity change below about -50%; inconclusive means mostly about -30% to -49%;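 further: -100% = wells without enzyme as full effect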
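In this quantitative HTS, ADP production by PI4K2A was quantified luminescently after 1 h at ambient temperature; 100 microM adenosine served as plate-quality control.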
pAkt inh: HTS Assay for Inhibitors of Akt Phophorylation: Primary Screen | Neuro2A IGF-stimulated pAkt S473 HTRF, 20 min; hits give low values | actives 0.32% (n = 360,000) | activity change, % for hits at 50 µM; in the data active means activity change below about -80%; inconclusive means mostly about -51% to -80%
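Neuro2A cells (4,500/well, DMEM with 0.5% FBS) were treated with compound at a single 50 µM final concentration, stimulated with 6 nM IGF for 20 min at 37 °C, and lysed. Phospho-Akt Ser473 was read by HTRF as 665/615 ratio ×10^4.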
The depositor's hits bear a star; i = inactive; ? = inconclusive; · = no result shown; ! = not confirmed by another sample. Unless noted, no stated cut-off is given here; in the data, active means activity change below about -65%; inconclusive means mostly about -30% to -63%; inactive means weaker than that. Unless noted, on the % scale 0 is the no-effect control and ±100 the full control effect.

SMILES | PI5P4Ka inh | CtBP-E1A inh | Six1-Eya2 blk | PI4K2A inh | pAkt inh
O=C(CSc1nnc(SCC(=O)c2ccco2)s1)c1ccco1 | -62* | -2 | 1 | -13 | i
CC(=O)Nc1ccc(S(=O)(=O)Nc2cccc(-n3cnnn3)c2)cc1 | 0 | 8 | 0 | -1 | i
Cc1c(O)ccc(C(=O)COc2ccccc2F)c1O | 1 | -4 | 3 | 3 | ·
COc1ccccc1C(=O)Nc1nc(-c2ccc(S(=O)(=O)N3CCOCC3)cc2)cs1 | -8 | ? | ? | 8 | i
COc1ccc(C2=Nn3c(nnc3-c3ccco3)SC2)cc1 | 0 | -80* | -66* | -2 | i
Nc1nc(SCC(=O)N2CCc3ccccc32)[nH]c(=O)c1-c1ccccc1 | · | 13 | -1 | 2 | i
O=C(NCCCN1CCOCC1)C(=O)N/N=C/c1ccccc1Cl | -3 | · | 1 | 3 | i
COc1ccc(/C=N/N2C(=O)CSC2=S)cc1 | · | 3 | -18 | -5 | i
O=C1N[C@H](Cc2ccccc2)COC(=O)[C@H](Cc2ccc(F)cc2)CC/C=C/C[C@H]1CC(=O)N(CCO)Cc1ccccc1 | -4 | -5 | -3 | 1 | i
C=CCN(c1ccccc1)S(=O)(=O)c1cccc(C(=O)O)c1 | -1 | 7 | 0 | 3 | i
CC1CN(C(=O)COc2ncnc3ccccc23)CC(C)O1 (stereo unspecified) | 1 | -2 | 5 | -9 | -105%*
Cn1c(SCC(=O)c2ccc(-c3ccccc3)cc2)nnc1-c1ccco1 | -62* | -1 | -9 | -9 | i
CC(C)C(=O)Nc1cccc(-c2nc3ccccc3c(=O)o2)c1 | 3 | -1 | 0 | 0 | i
Oc1ccc(COCc2ccccc2)c2cccnc12 | 5 | -98* | -90* | -7 | i
COC(=O)CSc1ncnc2c1sc1nc(N3CCOCC3)c3c(c12)CCCC3 | -2 | 7 | 5 | 0 | i
Cc1cc(C)n2c(SCC(O)=C(C#N)c3nc4ccccc4[nH]3)nnc2n1 | -74* | -24 | -29 | -16 | i
O=C(CSC1=NNC(c2ccccn2)S1)Nc1cccc(Cl)c1 (stereo unspecified) | -3 | -96* | -89* | 0 | i
Cc1ccc(C(Sc2ccccc2)C(Cn2cncn2)C(=O)c2ccccc2)cc1 (stereo unspecified) | 0 | -4 | -11 | -1 | -104%*
Cc1ccc(NC(=O)c2ccc(-n3cccn3)c([N+](=O)[O-])c2)cc1C | -8 | -5 | -4 | 0 | -110%*
CCOc1cc(/C=C2\C(=O)ON=C2c2ccccc2)cc(Br)c1O | -79* | 0 | 2 | -24 | i
O=C(NCC(=O)N1CCCC1)c1ccc(Cl)cc1 | -1 | -14 | 7 | -3 | i
O=C1NC(=Nc2ccccc2)S/C1=C\c1ccccc1 | -8 | 2 | 0 | 5 | i
Cc1ccc(-c2nnc(-c3ccccc3)c(-c3ccccc3)n2)cc1 | -2 | -21 | -18 | 0 | i
O=C(O)c1cc(-c2ccco2)nc2ccccc12 | -28 | -1 | ? | -11 | i
O=c1cc(-c2ccccc2Cl)oc2c(NS(=O)(=O)c3cc(Cl)cc(Cl)c3O)ccc(O)c12 | -89* | -1 | -10 | -1 | i
SMILES | PI5P4Ka inh | CtBP-E1A inh | Six1-Eya2 blk | PI4K2A inh | pAkt inh
CC(C)CCn1c(=O)c2ccccc2c2ccccc2c1=O | -3 | 12 | 26 | 10 | i
O=C1CCCCCN1Cc1nnc(SCc2nc3ccccc3s2)n1-c1ccccn1 | -7 | -1 | 5 | 1 | i
COc1ccc2cc(/C=C3\SC(=S)NC3=O)c(N3CCOCC3)nc2c1 | -62* | -5 | ? | -4 | i
O=C(NCCc1ccccc1)c1c(O)c2cccc3c2n(c1=O)CC3 | 3 | -2 | 7 | -4 | i
NC(=O)c1c(NC(=O)COC(=O)CSc2nnc(-c3ccc(Cl)cc3)o2)sc2c1CCC2 | ? | -2 | -4 | 0 | -104%*
O=C(c1ccco1)n1nc(-c2ccc(Cl)cc2)nc1NCc1ccc(F)cc1 | · | · | · | -1 | ·
Cc1nnc(SCC(=O)N2CCOCC2)c2ccccc12 | 6 | 1 | 1 | -4 | -115%*
O=C1C=CC(=O)C(C2=C3C(=O)N(CCc4ccccc4)CC(=O)N3CCC2)=C1 | -72* | -1 | ? | -7 | i
C=CCn1c(SCC(=O)c2ccc(CNC(C)=O)o2)nc2scc(C3CC3)c2c1=O | -56* | -5 | -14 | -17 | i
Cc1ccc(O)c(N=Cc2cc(Cc3ccccc3)cc([N+](=O)[O-])c2O)c1 | -64* | -3 | -21 | ? | i
CCN(CC(=O)Nc1ccc2c(c1)OCCO2)C(=O)CCc1ccc(OC)cc1 | 5 | 4 | -2 | -4 | i
CC(=NNC(=S)Nc1ccc(C)cc1)c1ccccn1 | -15 | -8 | -85* | -1 | i
CC1=C(C(=O)Nc2cc(C(=O)NCCC(C)C)ccc2C)SCCO1 | -1 | -22 | 0 | 1 | i
COc1cccc(NC(=S)N(CCN(C)C)C(C)c2ccco2)c1 (stereo unspecified) | -1 | 0 | 1 | 1 | i
O=C(Nc1cccc(N=Cc2cc(Br)cc(Br)c2O)c1)c1ccco1 | -59* | 2 | -16 | -19 | i
CC1=Nc2ccc(C)cc2/C1=C/c1c(N)n2c(S(=O)(=O)C(C)C)nsc2nc1=O | -85* | -3 | ? | -8 | i
COc1ccc(N=c2ssnc2Cl)cc1 | -83* | -3 | 5 | 12 | i
Cc1nc(N/N=C/c2cccc(F)c2)cc(N2CCOCC2)n1 | -4 | -11 | -10 | -2 | i
c1ccc2c(c1)Cn1c-2nc2ccccc21 | ? | 0 | -3 | -53* | i
Cc1cc(NC(=O)CSc2nnc(CNC(=O)c3ccc(C(C)(C)C)cc3)o2)no1 | 0 | ? | -76* | -1 | i
COc1cc(/C=N/Nc2ccccc2[N+](=O)[O-])ccc1OC(=O)c1ccccc1F | 1 | 2 | 2 | -8 | i
N#C/C(=C\c1ccc(Cl)cc1Cl)c1n[nH]c(Cn2cncn2)n1 | -7 | 1 | -7 | -4 | -90%*

High-throughput results (PubChem)
